In PubChem BioAssay (NCATS):
Inconclusive results are not listed. Where a call stands in place of a potency, no number is given. The source made the active and inactive calls. Calls follow the shape of the dose curve; as a rule, active = well fitted cell-killing curve with a large enough effect; inconclusive = small, poorly fitted or top-dose-only effect, or effect the other way; inactive = no such curve, though single readings can be large or run the other way.

Test: Quantitative High-Throughput drug screen in 47 multiple myeloma cell lines against the NCATS MIPE library collection: PE2_PLB cell viability assay (AID 1919869); also: nearly all actives have a fitted effect of over 35% in size
Settings: PE2_PLB myeloma cells viability, ATP luminescence, 48 h; series mostly up to 45.8 µM
Summary of the method: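 Plated at 500 cells per well, myeloma lines received MIPE 4.0 compounds by pin tool. Following 48 h culture at 37 °C, CellTiter-Glo luminescence gave viability relative to DMSO and media-only controls.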

Row | Structure (SMILES) | Potency
1 | CC(C)(C#N)c1cc(Cn2cncn2)cc(C(C)(C)C#N)c1 | inactive
2 | C[C@@H](NCCCc1cccc(C(F)(F)F)c1)c1cccc2ccccc12 | inactive
3 | COc1ncnc(NS(=O)(=O)c2ccc(N)cc2)c1OC | inactive
4 | O=P(O)(O)C(O)(Cc1cccnc1)P(=O)(O)O | inactive
5 | COc1ccccc1OCC(O)COC(N)=O (centres undefined) | inactive
6 | O=C(O)c1cc(=O)[nH]c(=O)[nH]1 | inactive
7 | Cc1onc(-c2ccccc2Cl)c1C(=O)N[C@@H]1C(=O)N2[C@@H]1SC(C)(C)[C@@H]2C(=O)O | inactive
8 | CCN[C@H]1C[C@H](C)S(=O)(=O)c2sc(S(N)(=O)=O)cc21 | inactive
9 | Cc1noc(NS(=O)(=O)c2ccc(N)cc2)c1C | inactive
10 | O=C(O)c1cccnc1 | inactive
11 | CCn1cc(C(=O)O)c(=O)c2cc(F)c(N3CCN(C)CC3)cc21 | inactive
12 | CN1CCN(c2c(F)cc3c(=O)c(C(=O)O)cn4c3c2OCN4C)CC1 | inactive
13 | COc1cccc(N(C)C(=S)Oc2ccc3c(c2)CCCC3)n1 | inactive
14 | CC(C)Cn1cnc2c(N)nc3ccccc3c21 | inactive
15 | CCCN[C@H]1CCc2nc(N)sc2C1 | inactive
16 | CC1CC2C3CCC4=CC(=O)C=C[C@]4(C)[C@@]3(F)[C@@H](O)C[C@]2(C)[C@@]1(O)C(=O)CO (some centres undefined) | inactive
17 | O=C(O)c1cn(C2CC2)c2cc(N3CCNCC3)c(F)cc2c1=O | inactive
18 | COCCCOc1cc(C[C@@H](C[C@H](N)[C@@H](O)C[C@H](C(=O)NCC(C)(C)C(N)=O)C(C)C)C(C)C)ccc1OC | inactive
19 | CCn1cc(C(=O)O)c(=O)c2cc(F)c(N3CCNCC3)cc21 | inactive
